Screens (PubChem)
Shown are actives, neighbours in structure and some others; about 3% of the full set was active somewhere.
DRD3 agonist: qHTS of D3 Dopamine Receptor Agonist: qHTS; AID 652048, 2013; max activation, %; D3R DiscoveRx beta-arrestin cells, luminescence, 90 min; 0.58% of 410,000 active; in the data active = max activation above about 30%
Target sequence (P35462 whole entry, looked up): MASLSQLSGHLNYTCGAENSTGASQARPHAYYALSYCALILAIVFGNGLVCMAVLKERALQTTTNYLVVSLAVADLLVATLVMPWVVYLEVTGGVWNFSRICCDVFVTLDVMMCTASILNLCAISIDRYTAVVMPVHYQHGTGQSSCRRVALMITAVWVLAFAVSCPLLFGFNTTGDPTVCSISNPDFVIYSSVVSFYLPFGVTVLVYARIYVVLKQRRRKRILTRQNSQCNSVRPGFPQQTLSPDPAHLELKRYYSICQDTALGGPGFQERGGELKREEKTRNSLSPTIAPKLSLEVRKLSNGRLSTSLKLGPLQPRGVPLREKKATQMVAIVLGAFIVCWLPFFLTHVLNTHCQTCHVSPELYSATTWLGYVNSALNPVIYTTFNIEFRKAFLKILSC
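Agonist-mode cell screen: cells plated at 1500/well and incubated overnight at 37 °C, then exposed to library compounds for 90 min at 37 °C. Detection reagent was added for 30–60 min at room temperature, and luminescence was read.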
Nrf2 ARE act: qHTS of Nrf2 Activators | AID 624171, 2012 | AREc32 ARE-luciferase reporter (MCF7-derived line), luminescence, 24 h | 0.31% of 410,000 active | Potency, µM (titrated, usually from 46.1 µM), most hits filed as activators; note: nearly all actives have a fitted effect of over 65% in size
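AREc32 cells carrying an ARE-driven firefly luciferase, 1000 cells/well in OPTI-MEM with 5% FBS, dosed after overnight attachment and incubated 24 hr at 37 deg C. Steady-Glo luminescence read after 30 min at RT.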
Glioma ERSR ind: qHTS for Inducers of the Endoplasmic Reticulum Stress Response (ERSR) in Human Glioma: qHTS | U87-MG GRP78 promoter luciferase reporter, 16 h | Potency, µM, hits mostly activators | 0.02% of 420,000 active | AID 602332, 2012; note: series mostly up to about 76 µM; nearly all actives have a fitted effect of over 35% in size
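Stably transfected U87-MG human glioma cells carrying a GRP78-based luminescent sensor were seeded at 1000 cells/well, pin-dosed with compounds and incubated 16 h. Luciferase reagent was then added, and end-point luminescence was read after 10 min at room temperature.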
D3 antag: qHTS of D3 Dopamine Receptor Antagonist: qHTS; D(3) dopamine receptor (Homo sapiens), P35462; D3R cells, DiscoveRx beta-arrestin luminescence, antagonist mode; active compounds read low; max response, negative = inhibition, %; 2.5% of 360,000 active; AID 652054, 2013; in the data active = max response below about -50%
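Cells plated overnight at 1500 cells/well, then exposed to library compounds with dopamine controls for 90 minutes at 37 degrees C. DiscoveRx reagent added for 30–60 minutes at room temperature; luminescence read, quantitative HTS format.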
Of the large screens only hits and unclear results are named; the others gave an inactive call; ! = a repeat was not active. Unless noted, calls come from the whole dose curve; as a rule, active = well fitted curve in the direction sought with a large enough effect; inconclusive = small, poorly fitted or top-dose-only effect, or another doubt; inactive = no such curve, though single readings can be large; an effect the other way counts as inactive or inconclusive.

CCOC(=O)C1(CCOc2ccccc2)CCN(Cc2ccc3c(c2)OCCO3)CC1	D3 antag -56.1
CCN(CC)CCNC(=O)c1c(C)n(-c2ccccc2)c2cc(Br)c(OC)cc12	D3 antag -65
COc1ccc(CCNCC(=O)Nc2ccc(C)c(S(=O)(=O)N(C)C)c2)cc1	D3 antag -52
O=C(CS)Nc1ccccc1	none (no result: Nrf2 ARE act, D3 antag)
CCC(Cn1nnc2ccccc2c1=O)NC(=O)Nc1ccc(C)cc1C (centres undefined)	none (no result: D3 antag)
O=C(NCC(=O)N(c1cccnc1)C(C(=O)NC1CCCC1)c1ccccc1)c1ccco1 (centres undefined)	DRD3 agonist 52
CCOC(=O)c1c(CN2CCCCC2)oc2ccc(OC)cc12	D3 antag inconclusive
O=C(CO)[C@@H](O)[C@H](O)[C@@H](O)C(=O)O	none (no result: Nrf2 ARE act, Glioma ERSR ind, D3 antag)
COc1cc(C2NC(=O)NC(C)=C2C(=O)OCC2CCCO2)ccc1O (centres undefined)	DRD3 agonist 31.4
Fc1ccc(C(NCCc2ccccc2)c2nnc(-c3ccccc3Cl)o2)cc1 (centres undefined)	none (no result: D3 antag)
CCN1CCCC1CNC(=O)c1cnn(-c2nccc(-c3cc(OC)ccc3OC)n2)c1C (centres undefined)	none (no result: DRD3 agonist, Nrf2 ARE act, D3 antag)
C=CCSc1nnc(-c2cccc3ccccc23)o1	none (no result: DRD3 agonist, D3 antag)
C=CCn1c(C)cc(C(=O)Cn2ncc(Cl)c(Cl)c2=O)c1C	Nrf2 ARE act inconclusive, D3 antag -88
COc1cc(CN2CCCC(C(=O)c3ccc(C(C)(C)C)cc3)C2)cc(OC)c1O (centres undefined)	D3 antag -59
CCc1nc2c(OCC(=O)C(C)(C)C)cccn2c1N(C=O)CC(=O)N(C)C	D3 antag -98.3
Cc1ccc2cc(NC(=O)C3(C)CCN(C)C3)ccc2n1 (centres undefined)	none
OC(COc1cccc2ccccc12)CN1CCN(c2ccccc2Cl)CC1 (centres undefined)	D3 antag -81
Cc1cc(C(=O)Nc2ccccc2-c2nc(CNC(=O)c3ccccc3Cl)c(C)o2)c(C)o1	none (no result: DRD3 agonist, Nrf2 ARE act, D3 antag)
C[C@H]1NCc2cc(-c3ccc4c(=O)c(C(=O)O)cn(C5CC5)c4c3OC(F)F)ccc21	none (no result: Nrf2 ARE act, D3 antag)
CCC1Nc2ncnc(N3CCCCC3)c2N(Cc2ccc(Cl)cc2)C1=O (centres undefined)	D3 antag -65!
CN1C[C@H]2c3ccccc3Oc3ccc(Cl)cc3[C@@H]2C1	none (no result: Nrf2 ARE act, D3 antag)
Cc1ccc(C)c(N2CCN(CCCNC(=O)Cn3cc4c(n3)CCC(C)C4)CC2)c1 (centres undefined)	D3 antag -60
COc1ccc(CN2CCCC(C(=O)c3ccc(Cl)cc3)C2)cc1Cn1cccn1 (centres undefined)	none
CCc1ccc(C(O)(CC(C)C)C(CN2CCOCC2)c2ccccc2)cc1 (centres undefined)	none
C=CCC1Cc2c(cccc2[N+](=O)[O-])C(CC=C)N1 (centres undefined)	DRD3 agonist 41
O=C(CNC1CCCCCC1)Nc1ccccc1N1CCCCC1	D3 antag -64
O=C(CN1CCN(S(=O)(=O)c2ccc(Br)cc2)CC1)N/N=C/c1cc([N+](=O)[O-])ccc1Cl	Nrf2 ARE act 12.6µM
O=[N+]([O-])c1cc(Cl)ccc1Sc1cccc2cccnc12	none
CCC(c1nc2ccccc2[nH]1)n1c(-c2ccnc(Cl)c2)nc2ccccc21 (centres undefined)	D3 antag -75 (no result: Nrf2 ARE act, Glioma ERSR ind)
CN(C)c1ccc(N=Nc2ccc(/C=C/c3ccnc4ccccc34)cc2)cc1	none (no result: DRD3 agonist, Nrf2 ARE act, D3 antag)
CC1=C(C)CS(=O)N(S(=O)(=O)c2ccc(Cl)cc2)C1 (centres undefined)	D3 antag -88.4
O=[N+]([O-])c1ccc(O)c(C=Nc2ccc3c(c2)OCO3)c1	D3 antag -68
CC(C)c1ccccc1OCCCCN1CCCCC1	D3 antag -103
CN(c1ccccc1)S(=O)(=O)c1cccc(C(=O)NCC(=O)Nc2ccc(F)c(F)c2F)c1	none
CN1C(=O)/C(=C/c2ccc(O)c([N+](=O)[O-])c2)NC1=S	D3 antag -74
CC(C(=O)c1ccccc1)[n+]1cccc(Br)c1 (centres undefined)	D3 antag -71
C=C(C)C1CC=C(CN2CCC(O)CC2)CC1 (centres undefined)	D3 antag inconclusive
Cc1ccc(CN2CCC(CO)(CC3CCCCO3)CC2)o1 (centres undefined)	D3 antag -63
O=C(Cn1cnnn1)N[C@@H]1C(=O)N2C(C(=O)O)=C(CSc3nncs3)CS[C@H]12	none (no result: Nrf2 ARE act, D3 antag)
Cc1[nH]c2ccccc2c1/C=N/Nc1ccc([N+](=O)[O-])cc1	D3 antag inconclusive
O=C1CSC(=S)N1Cc1cccnc1	Nrf2 ARE act 8.9µM
O=C(CSc1nnc(-c2ccco2)c(-c2ccco2)n1)Nc1ccccc1	Nrf2 ARE act 13µM
O=C(NC1CCN(Cc2ccccc2)CC1)c1c(Cl)cccc1Cl	none
O=C(CC(Nc1ccccc1)C(=O)O)c1ccccc1 (centres undefined)	Nrf2 ARE act inconclusive
CN(CC(=O)N1CCN(Cc2ccccc2)CC1)S(=O)(=O)c1ccc(F)cc1	D3 antag -59
CC(=O)c1ccc(OC2(C)CCN(CCOc3ccc(C)cc3)C2)cc1 (centres undefined)	DRD3 agonist 48
Cc1ccc(S(=O)(=O)Nc2ccc(NC(=O)CN3CCCCC3)cc2)cc1	D3 antag -60
CNC(=S)NC1CC2CCCC(C1)N2Cc1ccco1 (centres undefined)	none
COc1ccc2ccccc2c1CN1CCOc2ccc(CN3CCN(CCO)CC3)cc2C1	none (no result: DRD3 agonist, Nrf2 ARE act, D3 antag)
COc1ccc(C2/C=C\CN(CC(C)C)C(C)C(=O)N2Cc2ccc(F)cc2)cc1 (centres undefined)	none (no result: DRD3 agonist, Nrf2 ARE act, D3 antag)
CCOc1cc(CNC(=O)c2ccc3c(c2)N(C)C(=O)C2CCCCN32)cc(OCC)c1OCC (centres undefined)	none (no result: D3 antag)
COc1ccc(C2NCCc3sccc32)cc1 (centres undefined)	DRD3 agonist 73
C=Cc1ccc(Cn2c(SCC(=O)N3CCN(c4ccc(F)cc4)CC3)nc3ccccc32)cc1	none (no result: D3 antag)
O=C1C(Cc2ccccc2)Nc2ncnc(N3CCc4ccccc4C3)c2N1Cc1ccc(Cl)cc1 (centres undefined)	D3 antag -59
Cc1ccc(N(C(=O)CNC(=O)c2ccco2)C(C(=O)NC2CCCCC2)c2cccnc2)cc1C (centres undefined)	none
CCC(C)c1ccc(OCC(=O)Nc2ccc(-c3nc4ncccc4o3)cc2)cc1 (centres undefined)	none (no result: D3 antag)
Cc1ccc(CN2CCN(C3CCCC3)C(CCO)C2)s1 (centres undefined)	D3 antag -51
CC(=O)c1ccc(N2CCN(CC(O)COC(c3ccccc3)c3ccccc3)CC2)cc1 (centres undefined)	D3 antag -69
CCN(c1ccccc1)S(=O)(=O)c1ccc(NC(=S)NC(=O)c2cccs2)cc1	D3 antag -74.3
